The assay deals with T1, CRBN, Q96SW2.
T1 chain: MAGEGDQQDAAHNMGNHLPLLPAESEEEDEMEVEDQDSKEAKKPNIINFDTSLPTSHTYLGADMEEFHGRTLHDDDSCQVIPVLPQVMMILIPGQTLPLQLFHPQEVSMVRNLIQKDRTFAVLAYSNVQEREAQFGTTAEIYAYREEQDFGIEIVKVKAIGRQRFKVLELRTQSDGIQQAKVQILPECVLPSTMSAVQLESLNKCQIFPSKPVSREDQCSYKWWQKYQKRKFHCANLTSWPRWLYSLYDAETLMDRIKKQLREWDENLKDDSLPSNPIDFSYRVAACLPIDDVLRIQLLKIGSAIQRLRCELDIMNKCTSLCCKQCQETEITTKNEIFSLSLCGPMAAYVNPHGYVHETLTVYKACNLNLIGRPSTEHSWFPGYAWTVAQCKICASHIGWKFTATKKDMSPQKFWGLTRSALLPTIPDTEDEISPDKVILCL
Briefly: log2 fold change of degron read counts, EGFP-low vs EGFP+ sorted cells (limma voom), compound-induced degradation; higher = more compound-induced degradation of the degron-EGFP fusion; degrons are variants of IKZF1/3 zinc finger 2; compound dose not given here. The following applies: Jurkat, 18 h.

The mark [1] stands for this setting: compound: compound 19 (5-tert-butyl-thalidomide).
Setting [2] is: compound: compound 22 (5-morpholino-thalidomide).
[3] abbreviates: compound: compound 33 (diphenyl IMiD analogue).

Experimental findings from the supplement of paper PMC12645437, “Orthogonal IMiD-Degron Pairs Induce Selective Protein Degradation in Cells” (ACS Chemical Biology, 2025) are described below.

Over roughly 8,300 sequences, “log2 fold change of degron read counts, EGFP-low vs EGFP+ sorted cells (limma voom), compound-induced degradation” has its median near -1.1; the highest 2% begin near 3.2. The full list was thinned out, with the highest values kept by preference.
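Also: pooled lentiviral library of zinc finger degron-EGFP fusions in mCherry-positive Jurkat cells, FACS-sorted after compound exposure, with degron abundance counted by next-generation sequencing.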

Turning to FKCSVCGHMFTQKGNLLRHIKL [46F_47K_49S_50V_52G_53H_54M_55F_67L_, Q9UKT9], the “log2 fold change of degron read counts” value was -3.17 under setting [1], -3 under setting [2], -3.02 under setting [3] and -2.7 (compound: thalidomide).

In the case of LICNQCGFDCTQKGNLLRHIKL [46L_47I_49N_50Q_52G_53F_54D_55C_67L_, Q9UKT9], the “log2 fold change of degron read counts” value under setting [1] was -3.41, the “log2 fold change of degron read counts” value under setting [2] was -3.2, the “log2 fold change of degron read counts” value under setting [3] is -2.9 and the “log2 fold change of degron read counts” value (compound: thalidomide) was -2.97.

Consider FYCDICGAMFTQKGNLLRHIKL [46F_47Y_49D_50I_52G_53A_54M_55F_67L_, Q9UKT9], for which the “log2 fold change of degron read counts” value is 2.46 under setting [1], 1.99 under setting [2], 0.476 under setting [3] and -1.55 (compound: thalidomide).

Regarding FRCNQCGHNFTQKGNLLRHIKL [46F_47R_49N_50Q_52G_53H_54N_55F_67L_, Q9UKT9], the “log2 fold change of degron read counts” value by setting is: under setting [1], -2.02; under setting [2], -3.14; under setting [3], -2.79; (compound: thalidomide) -2.26.

On to FLCNVCGAPFTQKGNLLRHIKL [46F_47L_49N_50V_52G_53A_54P_55F_67L_, Q9UKT9], for which the “log2 fold change of degron read counts” value by setting is: under setting [1], -0.289; under setting [2], 0.405; under setting [3], 1.47; (compound: thalidomide) 1.32.

Regarding FVCDVCGAPFTQKGNLLRHIKL [46F_47V_49D_50V_52G_53A_54P_55F_67L_, Q9UKT9], the “log2 fold change of degron read counts” value under setting [1] was -0.0613, the “log2 fold change of degron read counts” value under setting [2] turned out to be 2.93, the “log2 fold change of degron read counts” value under setting [3] is 1.05 and the “log2 fold change of degron read counts” value (compound: thalidomide) stood at 2.09.

As to FFCDVCGAPFTQKGNLLRHIKL [46F_47F_49D_50V_52G_53A_54P_55F_67L_, Q9UKT9], the “log2 fold change of degron read counts” value is, setting by setting: under setting [1], 2.96; under setting [2], 1.95; under setting [3], 0.307; (compound: thalidomide) -0.766.

Consider FFCPVCGAPFTQKGNLLRHIKL [46F_47F_49P_50V_52G_53A_54P_55F_67L_, Q9UKT9], for which the “log2 fold change of degron read counts” value reads like this: under setting [1], 3.53; under setting [2], 2.84; under setting [3], 2.23; (compound: thalidomide) 1.5.

In the case of FQCPVCGAPFTQKGNLLRHIKL [46F_47Q_49P_50V_52G_53A_54P_55F_67L_, Q9UKT9], the “log2 fold change of degron read counts” value worked out at 3.11 under setting [1], 3.34 under setting [2], 2.34 under setting [3] and 3.87 (compound: thalidomide).

Consider FRCPVCGAPFTQKGNLLRHIKL [46F_47R_49P_50V_52G_53A_54P_55F_67L_, Q9UKT9], for which the “log2 fold change of degron read counts” value runs as follows: under setting [1], 3.29; under setting [2], 3.62; under setting [3], 3.27; (compound: thalidomide) 3.51.

Turning to FQCDVCGAPFTQKGNLLRHIKL [46F_47Q_49D_50V_52G_53A_54P_55F_67L_, Q9UKT9], the “log2 fold change of degron read counts” value was 0.996 under setting [1], 2.11 under setting [2], -0.0653 under setting [3] and 2.48 (compound: thalidomide).

Turning to FRCDVCGAPFTQKGNLLRHIKL [46F_47R_49D_50V_52G_53A_54P_55F_67L_, Q9UKT9], the “log2 fold change of degron read counts” value runs as follows: under setting [1], 2.07; under setting [2], 3.3; under setting [3], 3.21; (compound: thalidomide) 2.88.

Turning to FGCDVCGAPFTQKGNLLRHIKL [46F_47G_49D_50V_52G_53A_54P_55F_67L_, Q9UKT9], the “log2 fold change of degron read counts” value by setting is: under setting [1], -1.15; under setting [2], -2.27; under setting [3], -2.07; (compound: thalidomide) -2.21.

For the sequence FRCNVCGAPFTQKGNLLRHIKL [46F_47R_49N_50V_52G_53A_54P_55F_67L_, Q9UKT9], the “log2 fold change of degron read counts” value under setting [1] was 2.26, the “log2 fold change of degron read counts” value under setting [2] was determined as 2.96, the “log2 fold change of degron read counts” value under setting [3] was determined as 2.94 and the “log2 fold change of degron read counts” value (compound: thalidomide) stood at 2.77.

Take FFCNVCGAPFTQKGNLLRHIKL [46F_47F_49N_50V_52G_53A_54P_55F_67L_, Q9UKT9]: the “log2 fold change of degron read counts” value was 2.8 under setting [1], 1.44 under setting [2], 0.47 under setting [3] and -0.472 (compound: thalidomide).

On to FQCNVCGAPFTQKGNLLRHIKL [46F_47Q_49N_50V_52G_53A_54P_55F_67L_, Q9UKT9], for which the “log2 fold change of degron read counts” value by setting is: under setting [1], 0.618; under setting [2], 2.01; under setting [3], 0.742; (compound: thalidomide) 2.69.
